The source of these data is PubChem BioAssay.

Structures are written as SMILES. Active and inactive are the calls of the source.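 How the source made its calls, unless noted: active means fluorescence slope after compound addition differing from the mean of all tested samples at 99.7% confidence, mostly higher but some lower; inactive means the rest.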

Assay [1] can be described thus: inhibitors of TNFa-induced NFkB p65 translocation, primary screen, imaging, HUVEC, MLSMR starter and 10KST1 sets (AID 438;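 active means inhibition above 20% together with a positive visual image hit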;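 further: compound added about 3h40 before a 20 min TNFalpha stimulation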;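 on inhibition: signal is the nuclear over cytoplasmic p65 intensity ratio per well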). As to conditions: HUVEC TNFa-induced p65 nuclear translocation; cell count: measured here: nuclei count (cytotoxicity indicator), at 2.08 µM unless noted; inhibition: at 2 µM, stronger effect = higher value unless noted.
The nature of assay [2]: inhibitors of mutant huntingtin aggregation, primary screen, imaging, exon1htt(103Q)mCFP cells, high-content imaging (AID 483;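 active means visual image review flags a hit and inhibition of aggregation exceeds 20%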;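 further: compound exposure lasted 3 days before fixation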;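 on nuclei count: percent of the per-plate median nuclei count of sample wells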). The settings on record: exon1htt(103Q)mCFP cell line, aggregate imaging, at 2 µM; inhibition of aggregation: stronger effect = higher value; nuclei count: measured here: cell count, toxicity.
The nature of assay [3]: inhibitors of E-selectin induction by TNFa, primary screen, imaging, HUVEC, immunofluorescence, MLSMR starter and 10KST1 sets (AID 487;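 active means visually confirmed hit in the image check and inhibition above 20%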;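 on inhibition: signal is fraction of cell area covered by stained E-selectin grains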;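 on nuclei count: 100% = median nuclei count of all wells on the same plate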). The settings on record: HUVEC TNFalpha-induced E-selectin immunofluorescence imaging, at 2 µM; inhibition: stronger effect = higher value; nuclei count: measured here: cell number, toxicity.
Assay [4] concerns the target Voltage-gated potassium channel subunit beta-2 (Rattus norvegicus) (UniProt P62483). As to the kind of experiment: KvBeta enzyme negative modulators, primary screen, biochemical, NADPH fluorescence (AID 622;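 active means fluorescence slope higher than the sample average by over 3 SD, cut at about -0.22 in these data, passing the limit was not always enough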;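 further: slope of raw intensity against log time taken from 70 to 1610 s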). The settings on record: recombinant KvBeta, 4-cyanobenzaldehyde reduction, at 10 µM, stronger effect = higher value.
Assay [5] has the same target. As to the kind of experiment: KvBeta positive modulators, primary screen, biochemical, NADPH fluorescence (AID 623;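 active means NADPH fluorescence slope more negative than the mean of all samples by about 3 SD, 99.7% confidence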;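 further: fluorescence intensity change per second fitted from 20 to 320 s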). The settings on record: Recombinant KvBeta, NADPH fluorescence decrease slope, 10 min; at 10 µM; stronger effect = lower value.
The target in assay [6] is Muscarinic acetylcholine receptor M4 (Homo sapiens) (UniProt P08173). As to the kind of experiment: compounds altering M4/GIRK thallium flux, either direction, primary screen, M4 allosteric agonist project, cell-based, HEK293 M4/GIRK, BTC-AM (AID 625).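 Further: thallium influx through GIRK channels coupled to M4 in HEK293 cells with BTC-AM dye.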 As to conditions: at 10 µM, actives lie on both sides.
Assay [7] in a line: inhibitors of Sendai virus-induced IRF3 signaling, primary screen, TLR/RLR signaling modifier project, cell-based, Sendai virus stimulus, luciferase, 10K MLSCN set (AID 602276;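 active means inhibition at or above 50% at 10 µM; inactive means inhibition below 50%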;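 further: firefly luciferase from ISG56 promoter only with Renilla not read in this screen; 0% = Sendai virus plus DMSO and 100% = medium plus DMSO without virus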). The settings on record: HEK293 RL24 IRF3 luciferase reporter, at 10 µM, stronger effect = higher value. (A reporter such as luciferase makes a cellular process visible.)
Assay [8] can be described thus: inhibitors of poly I:C-induced TLR3 signaling, primary screen, cell-based, poly I:C stimulus, luciferase, 10K MLSCN set (AID 602277;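 active means inhibition of the reporter signal at or above 50%; inactive means inhibition below 50%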). As to conditions: HEK293-TLR3 RL24 IRF3 luciferase reporter, at 10 µM, stronger effect = higher value.
The nature of assay [9]: inhibitors of Chlamydomonas gravitaxis, primary screen, whole organism, Chlamydomonas reinhardtii, WT vs cilia-less mutant, absorbance, 96-well (AID 463189;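 active means inhibition at or above 50% relative to wild type and mutant plate controls; inactive means inhibition below 50%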;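 further: 0% = wild type cc124 cells in DMSO and 100% = ciliumless bld1 mutant cells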). The settings on record: OD600 absorbance, 2 days, at 10 µM, stronger effect = higher value.

Muscarinic acetylcholine receptor M4 (Homo sapiens), sequence (P08173 whole entry, looked up): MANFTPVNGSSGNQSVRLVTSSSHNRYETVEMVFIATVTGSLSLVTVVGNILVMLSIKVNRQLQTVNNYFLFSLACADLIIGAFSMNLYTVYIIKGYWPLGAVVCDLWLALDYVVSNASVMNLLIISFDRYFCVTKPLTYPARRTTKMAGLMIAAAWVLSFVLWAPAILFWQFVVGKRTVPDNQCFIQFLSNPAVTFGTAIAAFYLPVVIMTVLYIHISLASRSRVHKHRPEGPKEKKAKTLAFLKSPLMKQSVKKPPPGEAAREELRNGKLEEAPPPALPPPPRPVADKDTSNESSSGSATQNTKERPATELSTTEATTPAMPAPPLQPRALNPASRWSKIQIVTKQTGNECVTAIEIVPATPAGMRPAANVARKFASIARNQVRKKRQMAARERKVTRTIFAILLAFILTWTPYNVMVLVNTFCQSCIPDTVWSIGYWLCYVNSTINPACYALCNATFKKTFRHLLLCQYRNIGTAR
Voltage-gated potassium channel subunit beta-2 (Rattus norvegicus), sequence (P62483 whole entry, looked up): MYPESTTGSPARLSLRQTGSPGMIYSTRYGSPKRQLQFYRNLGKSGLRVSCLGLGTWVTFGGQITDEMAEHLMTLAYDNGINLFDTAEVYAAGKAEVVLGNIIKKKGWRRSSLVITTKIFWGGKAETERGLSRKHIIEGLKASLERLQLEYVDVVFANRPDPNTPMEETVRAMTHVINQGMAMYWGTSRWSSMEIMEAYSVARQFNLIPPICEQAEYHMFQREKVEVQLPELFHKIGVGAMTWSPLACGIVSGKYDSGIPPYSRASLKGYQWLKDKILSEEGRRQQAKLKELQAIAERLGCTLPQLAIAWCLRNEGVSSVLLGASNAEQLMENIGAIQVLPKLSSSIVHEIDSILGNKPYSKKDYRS

The inhibition is the relative decrease from the control value, in per cent. `O=C(C1CCCN(S(=O)(=O)c2cccc3nsnc23)C1)N1CCC2(CC1)OCCO2` (stereo not given) showed a cell count in assay [1] of 815. Also, the inhibition in [1] was -0.7% (inactive); in [3], -154% (inactive); in assay [7], 16.9% (inactive); in assay [8] it was 1.28% (inactive). Moreover, in [2], the inhibition of aggregation was 10.6% (inactive). The nuclei count in [2] amounted to 96.6%; in assay [3] it was 125%. In addition, the fluorescence slope in [4] is -0.322 (inactive); in [6], 0.00517 (inactive). In assay [5], the NADPH fluorescence slope was -2.9e-05 (inactive).
Consider `O=C(O)Cc1cnc[nH]1`, for which the inhibition in assay [9] is 2.27% (inactive).
As for `Cc1ccc(O)c(CN2CCN(c3ccccc3)CC2)c1`, the cell count in assay [1] was 307. Besides, the inhibition was 1% (inactive) in [1], -91.9% (inactive) in [3], 12% (inactive) in assay [7] and 15.6% (inactive) in assay [8]. In addition, the inhibition of aggregation in [2] was -4.7% (inactive). The nuclei count in assay [2] came to 95.9%; in [3], 120%. Besides, the fluorescence slope in assay [4] is -0.202 (inactive); in assay [6], 0.00457 (inactive). In addition, the NADPH fluorescence slope in assay [5] is -1.8e-05 (inactive).
The compound `CC1CCN2c3nc4ccccn4c(=O)c3CC3(C(=O)N(C)C(=O)N(C)C3=O)C2C1` (stereo not given) had a cell count in assay [1] of 459. The inhibition in assay [1] was -8.6% (inactive); in assay [3], -10% (inactive); in assay [7], 10.8% (inactive); in assay [8] it was 16.3% (inactive). For the same compound, the inhibition of aggregation in assay [2] was 11.4% (inactive). Besides, the nuclei count in assay [2] came out at 76.7%; in assay [3] it was 95.1%. Moreover, the values for the fluorescence slope in assay [4] and in assay [6] were -0.523 (inactive) and 0.00473 (inactive), respectively. For the same compound, the NADPH fluorescence slope in assay [5] was -6.2e-05 (inactive).
`O=C(c1ccc2nc3ccc(Cl)cc3c(=O)n2c1)N1CCC2(CC1)OCCO2` registered a cell count in [1] of 758. In addition, the inhibition is -20.4% (inactive) in assay [1], -56.7% (inactive) in assay [3], -8.72% (inactive) in [7] and -12% (inactive) in [8]. Further, the inhibition of aggregation in assay [2] is 8% (inactive). The nuclei count in assay [2] turned out to be 110%; in assay [3] it was 125%. Also, the results for the fluorescence slope in assay [4] and in assay [6] were -0.0098 (inactive) and 0.00414 (inactive), respectively. Also, the NADPH fluorescence slope in assay [5] is 1.1e-05 (inactive).
On to `COc1cc(C2NCc3ccccc3-n3cccc32)ccc1O` (stereo not given), for which, in assay [1], the cell count came to 660. Also, the inhibition was -19.1% (inactive) in assay [1], -128% (inactive) in assay [3], -1.03% (inactive) in [7] and -2.21% (inactive) in assay [8]. Besides, in [2], the inhibition of aggregation was 12.9% (inactive). In addition, the nuclei count in [2] was found to be 123%; in assay [3] it was 110%. The figures for the fluorescence slope in [4] and in assay [6] were -0.487 (inactive) and 0.00515 (inactive), respectively. Moreover, the NADPH fluorescence slope in [5] was -3.3e-05 (inactive).
As for `Cc1ccc(S(=O)(=O)Cc2ccc(C(=O)N3CCC4(CC3)OCCO4)o2)cc1`, the cell count in assay [1] is 602. Further, the inhibition was -6.9% (inactive) in assay [1], -17.6% (inactive) in assay [3], -7.38% (inactive) in assay [7] and -9.45% (inactive) in assay [8]. Moreover, the inhibition of aggregation in [2] was 16.1% (inactive). The values for the nuclei count in assay [2] and in assay [3] were 113% and 102%, respectively. In addition, the fluorescence slope in assay [4] is -0.432 (inactive); in assay [6], 0.00517 (inactive). Moreover, the NADPH fluorescence slope in [5] is -0.000506 (inactive).
In turn, `CC12CCCCC1=[N+]([O-])CN2O` (stereo not given) registered a cell count in assay [1] of 725. For the same compound, the inhibition in assay [1] was -10% (inactive); in assay [3], -15.8% (inactive); in assay [7], -0.121% (inactive); in [8] it was 6.9% (inactive). The inhibition of aggregation in assay [2] is -27.6% (inactive). Also, the nuclei count in assay [2] amounted to 99.9%; in assay [3], 118%. In addition, the fluorescence slope in [4] was -0.554 (inactive); in assay [6], 0.0045 (inactive). The NADPH fluorescence slope in assay [5] is 1.5e-05 (inactive).
Compound `Cc1[nH]c2c(Cl)cccc2c1CCN` came in with a cell count in assay [1] of 517. The inhibition is 3.9% (inactive) in assay [1], -19.9% (inactive) in [3], 13% (inactive) in assay [7] and 18.6% (inactive) in assay [8]. Further, the inhibition of aggregation in assay [2] is 1.5% (inactive). Besides, the nuclei count in assay [2] was determined as 86.5%; in [3], 110%. Besides, the values for the fluorescence slope in assay [4] and in [6] were -0.427 (inactive) and 0.0063 (inactive), respectively. Besides, in [5], the NADPH fluorescence slope was -1.2e-05 (inactive).
As to `O=C(CN1CCN(Cc2cccc(Cl)c2)C1=O)N1CCC2(CC1)OCCO2`, the cell count in [1] was determined as 363. In addition, the inhibition is 1.1% (inactive) in assay [1], 26.2% (inactive) in assay [3], 4.07% (inactive) in assay [7] and 14% (inactive) in assay [8]. Further, the inhibition of aggregation in assay [2] was 19.2% (inactive). Further, the nuclei count in assay [2] worked out at 73.9%; in assay [3], 111%. The fluorescence slope was -0.578 (inactive) in assay [4] and 0.00798 (inactive) in assay [6]. In addition, in assay [5], the NADPH fluorescence slope was -1.5e-05 (inactive).
`Cc1cccc(-n2c(-c3ccco3)nc3ccccc3c2=O)n1` yielded a cell count in [1] of 344. Moreover, the inhibition in [1] is -2.8% (inactive); in [3], 20.8% (inactive); in assay [7], -11.4% (inactive); in assay [8], -10.7% (inactive). Moreover, the inhibition of aggregation in assay [2] was 3.4% (inactive). Also, the figures for the nuclei count in [2] and in assay [3] were 97.9% and 83.8%, respectively. The fluorescence slope in [4] was -0.368 (inactive); in [6] it was 0.00556 (inactive). Also, the NADPH fluorescence slope in [5] was 7.6e-06 (inactive).
For `CC(C)OC(=O)c1c(N)n(CC2CCCO2)c2nc3ccccc3nc12` (stereo not given), in assay [1], the cell count was 470. The inhibition is -5.1% (inactive) in [1], -26.3% (inactive) in assay [3], 9.43% (inactive) in assay [7] and 13.4% (inactive) in [8]. Also, the inhibition of aggregation in assay [2] is 23.6% (inactive). Moreover, the figures for the nuclei count in assay [2] and in assay [3] were 104% and 191%, respectively. Besides, the fluorescence slope in [4] was -0.0217 (active); in assay [6], 0.00718 (inactive). Besides, the NADPH fluorescence slope in [5] was 1.4e-05 (inactive).
With `CCCCn1c(O)c(C(C)=NCCc2ccccc2)c(=O)[nH]c1=O`, the cell count in assay [1] was 280. Besides, the inhibition in [1] was -5.3% (inactive); in assay [3], -114% (inactive); in assay [7], 3.98% (inactive); in [8] it was -8.74% (inactive). Besides, in assay [2], the inhibition of aggregation is 16.4% (inactive). Further, the nuclei count in assay [2] is 72.1%; in assay [3], 187%. Further, the fluorescence slope is -0.454 (inactive) in assay [4] and 0.00293 (inactive) in [6]. In addition, the NADPH fluorescence slope in assay [5] was -0.000351 (inactive).
Consider `CC(C)=CCSc1nnc([C@@H](N)Cc2c[nH]c3ccccc23)o1`, for which the cell count in [1] was 593. For the same compound, the inhibition in assay [1] is 0.9% (inactive); in assay [3], 2.3% (inactive); in [7], 5.87% (inactive); in assay [8], 2.18% (inactive). The inhibition of aggregation in assay [2] is 14.2% (inactive). In addition, the values for the nuclei count in assay [2] and in assay [3] were 101% and 92.2%, respectively. In addition, the values for the fluorescence slope in assay [4] and in assay [6] were -0.561 (inactive) and 0.00453 (inactive), respectively. The NADPH fluorescence slope in [5] was 2.9e-05 (inactive).
In the case of `Cc1cc(N2C(=O)C3CCCN3C2c2cccc(Cl)c2)no1` (stereo not given), in assay [1], the cell count was 465. Moreover, the inhibition in [1] was -3.9% (inactive); in assay [3], 28.8% (inactive); in assay [7], 13.2% (inactive); in assay [8] it was 22.3% (inactive). The inhibition of aggregation in assay [2] is 8.2% (inactive). In addition, the nuclei count in assay [2] is 97.3%; in assay [3], 91.4%. The values for the fluorescence slope in assay [4] and in assay [6] were -0.543 (inactive) and 0.00553 (inactive), respectively. In addition, in assay [5], the NADPH fluorescence slope is -2.7e-05 (inactive).
